Assay outcomes from PubChem.
A selection: hits, their analogues and other compounds. The true share with any hit is near 1.9%.
p47phox inh: blocks human p47phox regulatory protein of NADPH oxidases. AID 1274. P14598. 0.53% of 220,000 active. p47phox/p22phox peptide binding, fluorescence polarization, 2 h. inhibition, % at 24.7 µM;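 active = inhibition above about 30%, limit read from the data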;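 also: 0% = p47phox with labelled peptide and 100% = labelled peptide alone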
Target sequence (P14598 whole entry, looked up): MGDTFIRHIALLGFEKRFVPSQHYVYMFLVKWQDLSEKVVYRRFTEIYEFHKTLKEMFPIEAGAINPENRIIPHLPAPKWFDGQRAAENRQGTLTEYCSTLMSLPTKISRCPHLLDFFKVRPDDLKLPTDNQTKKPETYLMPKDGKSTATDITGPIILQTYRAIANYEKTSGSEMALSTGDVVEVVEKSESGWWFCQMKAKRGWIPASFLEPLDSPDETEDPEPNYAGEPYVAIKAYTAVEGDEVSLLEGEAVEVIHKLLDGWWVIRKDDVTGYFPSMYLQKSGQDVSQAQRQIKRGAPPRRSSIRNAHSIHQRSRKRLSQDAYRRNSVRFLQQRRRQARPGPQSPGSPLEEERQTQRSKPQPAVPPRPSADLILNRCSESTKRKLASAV
Efa HMGR inh: blocks class II HMG-CoA reductase of Enterococcus faecalis; 0.41% of 190,000 active; AID 1066; purified E. faecalis HMGR, NADPH absorbance 340 nm kinetic; inhibition, % at 10 µM;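 active = inhibition above a set limit, the median over all tested compounds plus 3 SD, cut at about 9.5% in these data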;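 also: enzyme runs in reverse so mevalonate oxidation gives rising NADPH absorbance; 0% = complete reaction with DMSO and 100% = background rate lacking mevalonate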
14-3-3 Bad PPI: disrupts binding of bovine 14-3-3 zeta to phospho-Bad peptide; inhibition, % at 21.7 µM; TR-FRET 14-3-3zeta/Dy647-pBad peptide displacement, 1 h; P63103; 0.71% of 220,000 active;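 active = inhibition above about 70%, limit read from the data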;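 also: 0% = full 14-3-3 plus peptide FRET controls and 100% = background without 14-3-3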
Target sequence (P63103 whole entry, looked up): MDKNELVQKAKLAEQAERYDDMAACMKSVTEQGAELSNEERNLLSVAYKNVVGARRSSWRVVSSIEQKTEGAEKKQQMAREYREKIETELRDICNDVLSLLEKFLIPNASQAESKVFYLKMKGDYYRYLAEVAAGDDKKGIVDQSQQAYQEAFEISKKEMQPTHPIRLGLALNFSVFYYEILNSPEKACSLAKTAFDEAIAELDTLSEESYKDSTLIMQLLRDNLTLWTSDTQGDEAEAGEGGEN
dFosB activator: activators of mouse delta FosB homodimer; 0.99% of 340,000 active; purified delta FosB, TAMRA-CDK5 oligo fluorescence polarization; percent of positive-control signal above neutral wells; activation, % at 25 µM; P13346;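 active = mean activation above about 17%, with every replicate also reaching it, limit read from the data, passing the limit was not always enough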
* marks the source's active call; other numbers are inactive results; . = no result shown; [ ] = remark or other dose.

SMILES | p47phox inh | Efa HMGR inh | 14-3-3 Bad PPI | dFosB activator
Cc1ccc(NC(=O)CN2C(=O)S/C(=C\c3ccc(-c4cccc(C(=O)O)c4C)o3)C2=O)cc1 | -37 | -3 | -11 | .
CCCCC(=O)C1=C(N2CCCC2)CC(C)(C)CC1=O | -23 | 12* | -5 | -3
C[C@@H](NC(=O)[C@@H]1Cc2ccccc2CN1C(=O)OC(C)(C)C)C(=O)NCc1ccco1 | . | . | . | -8
Cc1nc(=S)c2ccccc2[nH]1 | -4 | 15* | -8 | -9
CCOC(=O)/C(C#N)=C/c1ccc(SC)cc1 | -5 | 14* | -18 | 5
COc1ccc(/C=C2\SC(=N)N(c3ccc(F)cc3)C2=O)cc1OC | -40 | -6 | 14 | 45*
CCOC(=O)CCc1c(C)c2ccc(OCc3cc([N+](=O)[O-])ccc3OC)c(C)c2oc1=O | 30* | -1 | 40 | .
O=C(N/N=C\c1ccc(F)cc1)c1csnn1 | -2 | -1 | 89* | -8
COc1cccc(CN2CCN(Cc3cc(OC)c(OC)cc3OC)CC2)c1 | . | . | . | -13
O=C(CN1CCN(c2ccc(F)cc2)CC1)Nc1nccs1 | . | . | . | 5
O=c1nc(-c2ccccc2)cc(-c2ccccc2)[nH]1 | -15 | -1 | 17 | -26
Cn1c(=O)[nH]c(=O)c2c1nc(CN1CCN(c3cccc(Cl)c3)CC1)n2CCCc1ccccc1 | -14 | -12 | 9 | -3
C/C(=N\NC(=O)c1ccncc1)c1cccc(NC(=O)c2ccc(C(C)(C)C)cc2)c1 | . | . | . | -12
COc1ccc(NC(=O)CCn2nc(C)cc2C)cc1 | 56* | 4 | -13 | 2
Cc1[nH]c2ccccc2c1C(=O)/C=C/c1ccccc1 | -11 | 0 | 3 | -3
CN1CCN(C(c2ccc(Br)cc2)c2cc(Cl)c3cccnc3c2O)CC1 (stereo not drawn) | . | . | . | 29*
Cc1[nH][nH]c(=O)c1C(c1c(C)[nH][nH]c1=O)c1cn(Cc2ccc(Cl)c(Cl)c2)c2ccccc12 | -10 | 39* | -3 | -15
CSc1ccccc1C(=O)NCC(c1ccco1)N1CCCCC1 (stereo not drawn) | -8 | 12* | 64 | 1
CCOC(=O)c1c(C)[nH]c(C(=O)COC(=O)c2cnc(C)cn2)c1C | -9 | 4 | 80* | -14
CC(C)c1ccc(NC2=NCC(=O)N2Cc2cccs2)cc1 | -4 | 1 | 9 | -6
OCCC1CN(Cc2cccs2)CCN1Cc1ccccc1 (stereo not drawn) | -10 | 15* | -6 | 0
CC(=O)N(O)CCCCCNC(=O)CCC(=O)N(O)CCCCCNC(=O)CCC(=O)N(O)CCCCCN | -1 | -4 | 71*[fluorescence artefact?] | 2
COc1ccc(C(c2nnnn2C2CCCC2)N2CCN(C3CCCC3)CC2)cc1OC (stereo not drawn) | -7 | 2 | 57 | -3
CO[C@@]1(NC(=O)Cc2cccs2)C(=O)N2C(C(=O)O)=C(COC(N)=O)CS[C@@H]21 | -11 | -2 | 73* | -10
Cc1ccc(N(C)S(=O)(=O)c2ccc(C)cc2)cc1 | -18 | -1 | -1 | -1
SMILES | p47phox inh | Efa HMGR inh | 14-3-3 Bad PPI | dFosB activator
Cc1cc(C)n(CC(O)COc2ccccc2C)n1 (stereo not drawn) | 2 | 12* | -13 | 0
CC(=O)Nc1ccc2nc(NC(=O)COc3ccccc3Cl)sc2c1 | -11 | 2 | -11 | 2
C[C@H](CO)N1C[C@H](C)[C@H](CN(C)Cc2ccc(-c3ccccc3)cc2)Oc2ccc(NS(=O)(=O)c3ccccc3)cc2CC1=O | . | . | . | -2
Cc1cccc(C)c1Nc1nnc(SCc2nc3ccccc3c(=O)[nH]2)s1 | -12 | -2 | -6 | -1
O=c1/c(=C/c2ccc([N+](=O)[O-])cc2)sc2n1CCCN=2 | -4 | 1 | 80* | -5
O=C(CSc1nnc2ccc(-c3ccccn3)nn12)Nc1ccccc1 | . | . | . | 0
CC(CCCC(C)(C)O)NC(=O)c1ccc(OC2CCN(C(=O)C3CC3)CC2)cc1 (stereo not drawn) | 1 | 10* | 4 | -7
C=CC(=O)Nc1ccc(N(C)c2ccnc(Nc3ccc(N4CCN(C)CC4)cc3)n2)cc1 | . | . | . | 50*
CCOC(=O)c1cc(-c2ccccc2)sc1NC(=O)CC(C)C | -3 | -5 | 74* | -2
CC(C)N1CC2=C(OC(N)=C(C#N)C2c2cccnc2)/C(=C/c2cccnc2)C1 (stereo not drawn) | 77* | -1 | 9 | -15
CSc1nc2ncc3c(n2n1)CC(C)(C)CC3=O | -8 | 9.9* | -7 | 4
COC(=O)c1ccc2c(=O)n(CC3CCCO3)c(SCC(=O)Nc3ccc(OC)cc3OC)nc2c1 (stereo not drawn) | 31* | . | 12 | -2
Cc1ccc(CNc2nc(C)c(C(=O)N(C)C)s2)cc1 | . | . | . | 4
COC(=O)Nc1ccc(S(=O)(=O)N2CCCC(C(=O)N3CCCCC3)C2)cc1 (stereo not drawn) | 1 | -1 | 0 | 0
CC(Sc1nnnn1C1CC1)C(=O)Nc1cccc(S(=O)(=O)N2CCOCC2)c1 (stereo not drawn) | . | . | . | -2
NC(=O)C1CN(C(=O)c2nn(Cc3ccccc3)c(=O)c3ccccc23)c2ccccc2O1 (stereo not drawn) | . | . | . | -2
CCOC(=O)c1cnc2c(Cl)c(Cl)ccc2c1NCCN1CCOCC1 | . | . | . | -7
O=C(c1ccc(F)cc1)N1CCN(C2CCCCC2)CC1 | . | . | . | 5
O=S(=O)(O/N=C1\CCCc2ccccc21)c1ccccc1 | -8 | -4 | 0 | -1
CC(C)CC(COCc1ccc(Cl)cc1)N1CCN(C(=O)c2cccc(C(F)(F)F)c2)CCC1=O (stereo not drawn) | -5 | -9 | -15 | -18
COc1ccc(OCC(=O)N2CCc3c([nH]c4ccccc34)C2c2ccccn2)cc1 (stereo not drawn) | -8 | -3 | -20 | -4
N#CC(C#N)=C1C=C2C=C(N3CCOCC3)CCC2CC1 (stereo not drawn) | 65* | -4 | -6 | -21
COC(=O)C(C(=O)OC)c1ncccc1[N+](=O)[O-] | -3 | . | 85* | 3
CCN(C)Cc1c(C(=O)N2CCc3ccccc3C2)nc2ccc(Cl)cn12 | -7 | -8 | -1 | -7
O=C(N/N=C/c1cccnc1)c1ccc2ccccc2c1O | . | . | . | 7
SMILES | p47phox inh | Efa HMGR inh | 14-3-3 Bad PPI | dFosB activator
CCC(=O)c1ccc(OCC(O)CNC2CCCC2)cc1 (stereo not drawn) | . | . | . | 16*
Cc1cc(C)cc(NC2=NCC(=O)N2Cc2ccccc2)c1 | -15 | -2 | 72* | -9
COc1ccc(Cl)cc1NC(=O)C(C)N1CCN(C/C=C/c2ccccc2)CC1 (stereo not drawn) | 4 | 4 | 76* | -14
COc1ccc(-n2nc3c(=O)[nH][nH]c3cc2=O)cc1 | -7 | -3 | 10 | -5
Cc1ccc(NC(=O)COC(=O)C2CSC3(C)CCC(=O)N23)c(C)c1 (stereo not drawn) | . | . | . | -6
Cc1ccc(Nc2ncnc3ccccc23)cc1 | -2 | -2 | 4 | -1
Clc1ccccc1-c1ccc(CN2CCN(c3ccccc3)CC2)o1 | 9 | -8 | 73* | -5
COc1ccccc1/C=C/C(=O)NCC(=O)N/N=C/c1ccccc1 | -4 | -5 | -9 | -9
CC(=O)Nc1ccc(O)c(-c2nc3ccccc3s2)c1 | -14 | -6 | -5 | 3
CC(=O)c1cc(-c2ccccc2)n(CC(=O)Nc2cc(C)cc(C)c2)c1C | 16 | -5 | 1 | 33*
COc1ccc(O)c(CN2CCN(C/C=C/c3ccccc3)CC2)c1 | -7 | 0 | 74* | 2
